In test [1] the test system is Zika virus NS2B-NS3 protease (linked construct). The test is described as follows: Primary screen NINDS Rhodamine qHTS for Zika virus inhibitors (AID 1347160). Further: nearly all actives have a fitted effect of over 55% in size. On activity change, negative = inhibition: on the % scale 0 is the no-effect control and ±100 the full control effect. A digest of the protocol:
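Purified linked NS2B-NS3 protease (NS2B hydrophilic domain joined to NS3 protease by flexible linker), 25 nM in 10 mM Tris-HCl pH 8.0, 0.01% Tween 20. Compounds titrated, 15 min preincubation at room temperature; 1.5 microM Rhodamine110 substrate, FITC fluorescence change over 15 min.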
Background: In qHTS, concentration-response curves come from the screen itself.

For test [2], the target named is Calcium and integrin-binding protein 1 (Homo sapiens) (UniProt Q99828). Description: Primary qHTS for Identification of Calcium Integrin Binding Protein 1 (CIB1) Competitor (AID 1508620).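 Further: GST tagged CIB1 binding a fluorescein labelled alphaIIb integrin peptide tracer; top concentration of the series differs between compounds; on the % scale 0 is the no-effect control and ±100 the full control effect.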 In a few lines:
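Fluorescence polarization competition: GST-tagged CIB1 (1 uM final) preincubated with compound 15 min at room temperature, then FITC-labelled alphaIIb peptide (100 nM final) added. After 15 min at room temperature, polarization read at Ex 480/Em 540.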

In test [3] the target is Glutathione peroxidase 1 (Homo sapiens) (UniProt P07203). The test is described as follows: Primary qHTS Assay for Inhibitors of Recombinant Selenoprotein Glutathione Peroxidase 1 (GPX1) (AID 1845191). Further: nearly all actives have a fitted effect of over 65% in size. On activity, negative = inhibition: on the % scale 0 is the no-effect control and ±100 the full control effect. A digest of the protocol: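 GR-coupled assay: compounds preincubated 30 min at room temperature with GPX1, then reaction started with CHP; final 10 nM GPX1, 1 mM GSH, 0.5 mM CHP, 0.5 mM NADPH, 100 nM GR, 0.01% BSA, pH 7.5 Tris buffer. NADPH fluorescence (340/450 nm) read at 0 and 15 min.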

In test [4] the target is Phospholipid hydroperoxide glutathione peroxidase GPX4 (Homo sapiens) (UniProt P36969). Description: Primary qHTS Assay for Inhibitors of Recombinant Selenoprotein Glutathione Peroxidase 4 (GPX4) (AID 1845192). Further: on the % scale 0 is the no-effect control and ±100 the full control effect; nearly all actives have a fitted effect of over 65% in size. In a few lines:
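GR-coupled assay: recombinant GPX4 preincubated 30 min with compound at room temperature; final 200 nM GPX4, 1 mM GSH, 0.5 mM cumene hydroperoxide, 0.5 mM NADPH, 100 nM GR, 0.01% BSA, pH 7.5 Tris. NADPH fluorescence (340/450 nm) read at 0 and 15 min.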

Test [5] has as its target Luciferin 4-monooxygenase (Photinus pyralis) (UniProt P08659). Description: Primary firefly luciferase (FLuc) qHTS assay for identification of artifact compounds. (AID 1845220). Further: nearly all actives have a fitted effect of over 60% in size.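 On activity change, negative = inhibition: plate controls were DMSO vehicle for no effect and no enzyme for full effect.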 The note with it: outcome: dose series up to 54.1 µM unless noted. A digest of the protocol: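 Titrated compounds were incubated 15 min at RT, protected from light, with luciferin and ATP at 10 uM; reaction started with 10 nM FLuc, luminescence imaged at 5 min, and concentration-response fitted by Hill equation.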

A short description of test [6]: Primary fluorescence-based thiol-reactive (MSTI) qHTS assay for identification of artifact compounds. (AID 1845221). Further: nearly all actives have a fitted effect of over 65% in size. In a few lines: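 Compounds were incubated 1 h at room temperature in the dark with the MSTI probe (4 uM) in PBS pH 7.4, 2% DMSO. Signals were normalized between Acetyl-MSTI and MSTI.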
The subject of test [7] is Nanoluciferase (engineered Oplophorus gracilirostris luciferase). The test is described as follows: Primary Nanoluciferase (NLuc) qHTS assay for identification of artifact compounds. (AID 1845222).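 Further: NLuc secreted into diluted conditioned medium of S16 cells; 0% = DMSO and -100% = no enzyme.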 In a few lines:
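qHTS format, against NLuc in S16 cell-conditioned medium. Nano-Glo substrate 1:100 was added after 15 min at room temperature. Luminescence was taken after a further 5 min.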

Test [8] in a line: Primary redox qHTS assay for identification of artifact compounds. (AID 1845223).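 Further: 0% = DMSO and 100% = reference compound.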 A digest of the protocol: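 Amplex Red (25 uM) and HRP (250 mU/mL) in HBSS, with compounds for 15 min, then 250 uM DTT for 30 min, room temperature, dark. Fluorescence 525/598 nm read; normalized to DMSO and 10 uM DA3003; Hill fit.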
Another test has as its system NIH3T3. The test is described as follows: Cytotoxic Profiling of Annotated Libraries Using Quantitative High-Throughput Screening (AID 1296008). Further: nearly all actives have a fitted effect of over 60% in size. On max response: on the % scale 0 is the no-effect control and ±100 the full control effect. To be noted: Five cell lines viability, CellTiter-Glo ATP luminescence, 48-72 h; max response: active compounds read low. A digest of the protocol: (§1)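 Cells exposed to compounds for 48 or 72 hr at 37 degrees Celsius. Viability read as ATP-coupled luminescence with CellTiter-Glo after 10 min at room temperature.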
(Cellular ATP, detected with luciferase, serves as a proxy for viable cell number.)

In a further test the test system is C33A. Description: Primary qHTS to identify gynecologic anti-cancer compounds using libraries of approved drugs and bioactive compounds (AID 1345084). Further: nearly all actives have a fitted effect of over 55% in size. Further: potency means the concentration at half of the fitted maximal effect. The note with it: Gynecologic cancer cell panel viability, ATPlite luminescence, 48 h; series mostly up to 57.5 µM. In a few lines: (§2)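 Luminescence from the ATPlite ATP-monitoring reagent indicates viable cell number; lower signal means cytotoxicity. Cells received compound 16 h after seeding and were exposed for 48 h across five concentrations.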

The subject of the next test is Es-2. Described as above. To be noted: Gynecologic cancer cell panel viability, ATPlite luminescence, 48 h; series mostly up to 57.5 µM. In a few lines:
as §2

The next test deals with Hek293T. Described as above. To be noted: Gynecologic cancer cell panel viability, ATPlite luminescence, 48 h, control line for the selectivity index; series mostly up to 57.5 µM. In a few lines: as §2
In another test the test system is PA-1. The description is as above. To be noted: Gynecologic cancer cell panel viability, ATPlite luminescence, 48 h; series mostly up to 57.5 µM. In a few lines:
as §2

The next test concerns Tov-21-G. The description is as above. The note with it: Gynecologic cancer cell panel viability, ATPlite luminescence, 48 h; series mostly up to 57.5 µM. In a few lines: as §2
Another test concerns Tov112D. Described as above. To be noted: Gynecologic cancer cell panel viability, ATPlite luminescence, 48 h; series mostly up to 57.5 µM. A digest of the protocol: as §2
Another test has as its system HaCat. The test is described as follows: Cytotoxic Profiling of Annotated Libraries Using Quantitative High-Throughput Screening (AID 1296008). Further: nearly all actives have a fitted effect of over 60% in size. To be noted: Five cell lines viability, CellTiter-Glo ATP luminescence, 48-72 h; max response: active compounds read low. A digest of the protocol: as §1
A further test deals with CAOV3. Description: Primary qHTS to identify gynecologic anti-cancer compounds using libraries of approved drugs and bioactive compounds (AID 1345084). Further: nearly all actives have a fitted effect of over 55% in size. Further: potency means the concentration at half of the fitted maximal effect. To be noted: Gynecologic cancer cell panel viability, ATPlite luminescence, 48 h; series mostly up to 57.5 µM. In a few lines:
as §2

The subject of the next test is CASKI. Described as above. To be noted: Gynecologic cancer cell panel viability, ATPlite luminescence, 48 h; series mostly up to 57.5 µM. In a few lines: as §2
For the next test, the system named is JEG-3. The description is as above. The note with it: Gynecologic cancer cell panel viability, ATPlite luminescence, 48 h; series mostly up to 57.5 µM. In a few lines: as §2
Another test deals with OV90. The test is described as above. The note with it: Gynecologic cancer cell panel viability, ATPlite luminescence, 48 h; series mostly up to 57.5 µM. In a few lines:
as §2

Unmarked numbers belong to inactive results. Inconclusive results are not listed. Active and inactive are the calls of the source. The call rests on the fitted dose curve; in most records, active means well fitted curve in the direction sought with a large enough effect; inconclusive means small, poorly fitted or top-dose-only effect, or another doubt; inactive means no such curve, though single readings can be large; an effect the other way counts as inactive or inconclusive.

Chain of Calcium and integrin-binding protein 1 (Homo sapiens) (Q99828 whole entry, looked up): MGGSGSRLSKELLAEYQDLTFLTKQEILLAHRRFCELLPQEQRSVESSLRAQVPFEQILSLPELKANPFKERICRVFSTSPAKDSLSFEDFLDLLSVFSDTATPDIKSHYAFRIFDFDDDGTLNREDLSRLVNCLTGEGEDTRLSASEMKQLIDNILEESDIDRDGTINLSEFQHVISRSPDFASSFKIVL
Chain of Glutathione peroxidase 1 (Homo sapiens) (P07203 whole entry, looked up): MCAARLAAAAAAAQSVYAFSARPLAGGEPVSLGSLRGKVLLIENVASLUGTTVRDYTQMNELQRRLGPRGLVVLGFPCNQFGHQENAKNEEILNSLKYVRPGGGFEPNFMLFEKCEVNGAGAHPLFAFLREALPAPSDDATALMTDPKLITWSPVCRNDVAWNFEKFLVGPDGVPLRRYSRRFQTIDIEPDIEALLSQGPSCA
Chain of Phospholipid hydroperoxide glutathione peroxidase GPX4 (Homo sapiens) (P36969 whole entry, looked up): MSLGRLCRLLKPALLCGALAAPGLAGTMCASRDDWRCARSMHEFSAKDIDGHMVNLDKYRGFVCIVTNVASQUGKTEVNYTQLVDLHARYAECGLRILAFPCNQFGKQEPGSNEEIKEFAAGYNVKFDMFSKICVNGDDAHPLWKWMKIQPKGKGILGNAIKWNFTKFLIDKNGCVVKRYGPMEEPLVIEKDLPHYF

In the case of `COC1CC(O[C@H]2CC[C@@]3(C)C(CCC4C3CC[C@]3(C)C(C5=CC(=O)OC5)CCC43O)C2)OC(C)C1OC1OC(COC2OC(CO)C(O)C(O)C2O)C(O)C(O)C1O` (some centres undefined), the Potency entry in test [1], in test [2], in test [3] and in [4] was “inactive” in each case. Besides, the activity change, negative = inhibition in [5] is -3.95% [at 11.6 µM]. Besides, the activity change, negative = thiol reactive in test [6] was 0.284% [at 11.5 µM]. The activity, negative = inhibition in [7] is 0.592% [at 11.6 µM]. Moreover, in test [8], the redox activity (% of DA3003) was 16.1% [at 11.5 µM]. Besides, the max response with NIH3T3 was 2.72%. Also, the Potency with C33A is 2240 nM (active); with Es-2, 3160 nM (active); in the test with Hek293T, 3550 nM (active); with PA-1, 2240 nM (active); in the test with Tov-21-G it was 2240 nM (active); in the test with Tov112D it was 794 nM (active).
Take `CC(=O)C1CCC2C3CCC4C[C@@H](O)CCC4(C)C3CCC12C` (some centres undefined): the Potency result (in [3]; in [4]; in test [6]; in test [7]; in test [8]; with C33A) was “inactive” each time. The Potency result in the test with CAOV3, in the test on CASKI, with Es-2, in the test with Hek293T, in the test on JEG-3 and in the test with OV90 was “inactive” in each case. In addition, the Potency entry in the test on PA-1, with Tov-21-G and in the test on Tov112D was “inactive” each time. The outcome (in test [5]; with NIH3T3) was inactive. Moreover, the max response with HaCat is -9.42%.
Turning to `C[C@H]1CN(CC[C@H](O)C2CCCCC2)CC[C@@]1(C)c1cccc(O)c1`, the Potency result in test [1], in test [2], in [3], in [4], in [6] and in [7] was “inactive” each time. Besides, the Potency result (in test [8]; in the test on C33A; in the test with CAOV3; with CASKI; in the test with Es-2; in the test on Hek293T) was “inactive” throughout. For the same molecule, the Potency entry in the test with JEG-3, in the test with OV90, in the test on PA-1, with Tov-21-G and in the test with Tov112D was “inactive” each time. The call in [5] was inactive. For the same molecule, the max response was 3.77% in the test with HaCat and -4.6% in the test with NIH3T3.
Consider `O=S(=O)(c1ccccc1F)N1CCOc2c(N3CCNCC3)cccc21`, for which the Potency entry (in test [1]; in test [2]; in [4]; in test [7]; in test [8]; in the test on C33A) was “inactive” throughout. The Potency entry in the test on CASKI, in the test with Es-2, in the test with Hek293T, in the test with JEG-3, in the test on OV90 and in the test with PA-1 was “inactive” each time. Further, the Potency result in the test on Tov-21-G and in the test with Tov112D was “inactive” each time. Also, the molecule was classed as inactive (in [5]; in the test with HaCat). Moreover, the max response with NIH3T3 is 2.22%.
Consider `C=C(C)[C@@]12O[C@@H]1[C@@]1(C)C(=C[C@H]2O)CC[C@@H](O)[C@@H]1C`, for which the Potency result in [1], in [2], in [4], in test [6], in test [7] and in test [8] was “inactive” throughout. In addition, the Potency result with C33A, with CAOV3, in the test on CASKI, with Es-2, in the test on Hek293T and with JEG-3 was “inactive” in each case. In addition, the Potency result in the test on OV90, with PA-1, in the test on Tov-21-G and in the test on Tov112D was “inactive” in each case. For the same molecule, in [5], the molecule was classed as inactive. In addition, the max response in the test on HaCat is -1.07%; in the test on NIH3T3 it was 2.77%.
Consider `C=C1CC[C@H]2[C@@H](/C=C(\C)C(=O)[C@@]3(OC(C)=O)C[C@H](C)[C@H](OC(=O)c4ccccc4)[C@@H]3[C@H]1OC(C)=O)C2(C)C`, for which the Potency result in test [1], in [2], in test [3], in test [4], in [6] and in test [7] was “inactive” in each case. In addition, the Potency entry (in test [8]; with C33A; in the test on CAOV3; in the test with CASKI; in the test on Es-2; in the test with Hek293T) was “inactive” each time. For the same molecule, the Potency entry in the test on JEG-3, in the test with OV90, in the test with PA-1, in the test on Tov-21-G and in the test on Tov112D was “inactive” in each case. The call in test [5] was inactive. Moreover, the max response is -1.11% with HaCat and -4.22% in the test with NIH3T3.

Values taken from PubChem BioAssay (NCATS).
